Data on 29 molecules can be found in PubChem BioAssay (Tox21).

Assay [1] is described as follows: qHTS assay to identify small molecule agonists of the vitamin D receptor (VDR) signaling pathway - cell viability counter screen (AID 743224). Further: nearly all actives have a fitted effect of over 50% in size. Further: potency means the concentration at half of the fitted maximal effect. The method in brief:
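Cells: VDR-bla, 2,000/well, settled 4 h. Treatment: compounds in DMSO, 16 h, 37C/5% CO2. Readout: CellTiter-Glo luminescence after 30 min RT.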
On the technique in general: Quantitative high-throughput screening tests each substance at several concentrations.

Assay [2] in a line: qHTS assay to identify small molecule antagonists of the vitamin D receptor (VDR) signaling pathway - cell viability counter screen (AID 743225). Further: nearly all actives have a fitted effect of over 50% in size. Further: potency means the concentration at half of the fitted maximal effect. The method in brief:
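Luminescent cell viability (CellTiter-Glo) in VDR-bla HEK 293T cells after 16 h compound exposure at 37C in the presence of 3 nM final 1-alpha,25-dihydroxy vitamin D3.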

Assay [3] can be described thus: qHTS assay to identify small molecule agonists of the NFkB signaling pathway (AID 1159509; active means well fitted curve in the direction sought with a large enough effect in the signal ratio in the repeat runs, not every such curve was filed as active; the % refers to the signal ratio; further: series mostly up to about 61 µM). The method in brief:
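Agonist activity was read as beta-lactamase-driven FRET change (460 and 530 nm emission, 405 nm excitation) following 1.5 hr substrate loading at room temperature. Beforehand, ME-180 NFkB-bla reporter cells were treated with compounds for 5 hr at 37 C.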

Assay [4] can be described thus: qHTS assay to identify small molecule agonists of the NFkB signaling pathway - cell viability counter screen (AID 1159515; calls by dose curve; further: series mostly up to about 61 µM; nearly all actives have a fitted effect of over 55% in size). The essentials: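 Cells are seeded (2,000 NFkB-bla ME-180 per well), rested overnight, and dosed with DMSO-dissolved compounds for 5 hr at 37 C. Viability is then read by CellTiter-Glo luminescence after 30 min at room temperature.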
The nature of assay [5]: qHTS assay to identify small molecule agonists of the endoplasmic reticulum stress response signaling pathway (AID 1159516; active means well fitted activation curve with a large enough effect in the signal ratio in the repeat runs, not every such curve was filed as active; the % refers to the signal ratio). The essentials: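 Cells are seeded at 1,500 per well and incubated overnight. Compounds in DMSO are added for 5 hr at 37 C, then beta-lactamase FRET substrate for 2 hr at room temperature, and fluorescence at 460 and 530 nm is measured.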
The nature of assay [6]: qHTS assay to identify small molecule agonists of the endoplasmic reticulum stress response signaling pathway - cell viability counter screen (AID 1159517; calls by dose curve;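 further: HeLa cells carrying an ER stress response element beta-lactamase reporter; series mostly up to about 61 µM; nearly all actives have a fitted effect of over 50% in size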). The essentials:
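Cpd-treated ESRE-bla HeLa (5 hr, 37 C) → LiveBLAzer 2 hr RT → CellTiter-Glo 30 min RT → luminescence.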

Assay [7] addresses Nuclear receptor ROR-gamma (Homo sapiens) (UniProt P51449). Kind of assay: qHTS assay to identify small molecule antagonists of the retinoid-related orphan receptor gamma (ROR-gamma) signaling pathway (AID 1159521; further: nearly all actives have a fitted effect of over 50% in size; further: potency means the concentration at half of the fitted maximal effect). The method in brief:
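CHO cells expressing RORγ under a TET-on promoter, luciferase under RORE control. Dox 1 uM final, 16 h; compounds added 2 h prior. Luminescence decrease measured.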

Assay [8] in a line: qHTS assay to identify small molecule antagonists of the retinoid-related orphan receptor gamma (ROR-gamma) signaling pathway - cell viability counter screen (AID 1159520). Further: nearly all actives have a fitted effect of over 50% in size. The method in brief: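 Tet-on ROR gamma CHO cells (1,000/well) were plated 4 hr, given compounds in DMSO for 2 hr at 37 C, then induced with 1 uM final doxycycline for 16 hr. Viability was read as ATP by CellTiter-Glo luminescence after 30 min.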

Assay [9] in a line: qHTS assay to identify small molecule agonists of the AP-1 signaling pathway - cell viability counter screen (AID 1159525; calls by dose curve; further: nearly all actives have a fitted effect of over 55% in size; further: potency means the concentration at half of the fitted maximal effect). The method in brief: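 Each titration point was normalised to DMSO and tetra n-octyl ammonium bromide controls. The read was Cell Titer Glo luminescence after 30 min at RT, following 5 h compound exposure of ME-180 AP-1-bla cells at 37 °C.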
The nature of assay [10]: qHTS assay to identify small molecule agonists of the AP-1 signaling pathway (AID 1159526; calls by dose curve).

Inconclusive results are not listed. Calls of active or inactive are those of the source. Unless noted, the call rests on the fitted dose curve; in most records, active means well fitted curve in the direction sought with a large enough effect in the repeat runs; inconclusive means weak or mixed curves; inactive means no such curve, though single readings can be large; an effect the other way counts as inactive or inconclusive.

As to `CCCCC(O)(Cn1cncn1)c1ccc(Cl)cc1Cl` (centres undefined), the results for the Potency in assay [1], in [2] and in assay [7] were 48.9 µM (active), 54.9 µM (active) and 54.4 µM (active), respectively. For the same molecule, the outcome in [3] and in assay [5] was inactive. Moreover, the Potency entry in assay [4] and in assay [6] was “inactive” throughout.

For `CCCCCCCCCCOC(=O)c1ccccc1C(=O)OCCCCCCCCCC`, the Potency entry in [1], in [4], in assay [8], in assay [7] and in assay [9] was “inactive” each time. Further, the outcome in assay [3], in assay [5] and in [10] was inactive.

Regarding `O=C(CBr)OCc1ccccc1`, the Potency entry in assay [1], in assay [4], in [6], in assay [8] and in assay [9] was “inactive” each time. In addition, the molecule was called inactive in [3] and in [5].

On to `CO/C=C(/C(=O)OC)c1ccccc1COc1cccc(C(F)(F)F)n1`, for which the molecule was classed as inactive in assay [3], in assay [5] and in assay [10]. The Potency entry in assay [4], in assay [6] and in assay [9] was “inactive” each time. In assay [7], the Potency is 0.769 µM (active).

On to `CC[C@H]1C[C@H]2[C@@H]3CCC4=CC(=O)CC[C@@H]4[C@H]3CC[C@]2(C)[C@H]1O`, for which the Potency result in [1], in [2], in assay [4], in assay [6], in assay [8] and in assay [9] was “inactive” in each case. For the same molecule, the molecule was called inactive in [3] and in assay [5].

On to `CC1CC(CC2CCC(N)C(C)C2)CCC1N` (centres undefined), for which the Potency entry in assay [1], in [4], in assay [8], in assay [7] and in [9] was “inactive” each time. In addition, the molecule was classed as inactive in assay [3] and in assay [5].

For the molecule `CC/C(=N\OC/C=C/Cl)C1=C(O)CC(C2CCOCC2)CC1=O` (centres undefined), the Potency result in assay [1], in [4], in [8], in assay [7] and in assay [9] was “inactive” each time. The result in assay [3], in [5] and in [10] was inactive.

In the case of `CN(N=O)c1ccc([N+](=O)[O-])cc1`, the Potency result in assay [1], in assay [4], in [8], in assay [7] and in assay [9] was “inactive” throughout. Besides, the molecule was called inactive in assay [3], in [5] and in [10].

Take `CCBr`: the Potency entry in assay [1], in [2], in assay [4], in [8], in assay [7] and in assay [9] was “inactive” in each case. Moreover, the call in assay [3], in assay [5] and in [10] was inactive.

With `CC(=O)CCC(C)=O`, the Potency result in assay [1], in assay [2], in assay [4], in [8], in [7] and in assay [9] was “inactive” each time. The outcome in assay [3], in assay [5] and in assay [10] was inactive.

For the molecule `ClC=C(Cl)Cl`, the Potency result in assay [1], in assay [4], in assay [6], in assay [8], in assay [7] and in [9] was “inactive” throughout. For the same molecule, the result in [3] and in assay [10] was inactive.

As to `CCN(C)N=O`, the Potency result in [1], in [4], in assay [8] and in [9] was “inactive” each time. For the same molecule, the molecule was classed as inactive in [3] and in [5].

On to `C[C@@H]1CC[C@H]2[C@@H](C)C(=O)O[C@@H]3O[C@@]4(C)CC[C@@H]1[C@]32OO4`, for which the Potency result in assay [1], in [2], in assay [4], in assay [8] and in [9] was “inactive” throughout. The molecule was classed as inactive in assay [3], in assay [5] and in assay [10]. The Potency in assay [7] is 0.237 µM (active).

Consider `CN1C(=O)NC(=O)C(C)(C2=CCCCC2)C1=O` (centres undefined), for which the Potency result in assay [1], in assay [4], in assay [6], in assay [8], in [7] and in assay [9] was “inactive” in each case. In addition, the result in assay [3] and in assay [10] was inactive.

For the molecule `COP(=S)(Oc1cc(Cl)c(Br)cc1Cl)c1ccccc1` (centres undefined), the Potency in assay [1] was 38.9 µM (active). Further, the Potency entry in assay [2], in [4] and in assay [9] was “inactive” each time. Besides, the molecule was called inactive in assay [3] and in assay [5].

Take `Cc1ccc(N)cc1C`: the Potency result in assay [1], in assay [2], in assay [4], in assay [8], in assay [7] and in [9] was “inactive” throughout. For the same molecule, the molecule was called inactive in assay [3], in assay [5] and in assay [10].

On to `COCCOCCO`, for which the Potency entry in assay [2], in assay [4], in [8] and in assay [7] was “inactive” throughout. For the same molecule, the outcome in assay [3] and in [5] was inactive.

As to `CCOC(=O)[C@]1(c2ccccc2)Oc2ccccc2[C@@H]1N`, the molecule was classed as inactive in [3]. The Potency result in assay [4], in [6], in assay [8], in assay [7] and in assay [9] was “inactive” each time.

On to `ClCC(Br)CBr` (centres undefined), for which the Potency entry in [1], in assay [2], in [4], in assay [8], in assay [7] and in assay [9] was “inactive” throughout. For the same molecule, the molecule was classed as inactive in assay [3], in assay [5] and in assay [10].

In the case of `C=CCN1CC[C@]23c4c5ccc(O)c4O[C@H]2C(=O)CC[C@@]3(O)[C@H]1C5`, the Potency entry in assay [1], in [2], in assay [4], in [8], in assay [7] and in assay [9] was “inactive” each time. Besides, the result in assay [3], in assay [5] and in assay [10] was inactive.

`ClCc1ccccc1`: the Potency result in assay [1], in assay [2], in assay [4], in [8], in assay [7] and in [9] was “inactive” throughout. In addition, the molecule was classed as inactive in assay [3], in assay [5] and in [10].

On to `CC(C)N(C(=O)COc1nnc(C(F)(F)F)s1)c1ccc(F)cc1`, for which the Potency result in assay [2], in assay [4], in [8] and in [9] was “inactive” each time. In addition, the molecule was called inactive in [3], in [5] and in [10].

On to `Clc1cc(Cl)c(Cl)c(Cl)c1`, for which the Potency result in assay [1], in assay [2], in [4], in assay [8] and in assay [9] was “inactive” in each case. The call in assay [3], in assay [5] and in [10] was inactive.

Consider `C=CCCl`, for which the Potency result in assay [1], in assay [2], in assay [4], in assay [8] and in assay [9] was “inactive” each time. For the same molecule, the outcome in assay [3], in [5] and in assay [10] was inactive.

Regarding `CCCCCC[N+](=O)[O-]`, the Potency result in assay [1], in [2], in [4], in assay [8] and in assay [9] was “inactive” throughout. The molecule was called inactive in assay [3], in [5] and in assay [10].

`OC(c1ccc(Cl)cc1)(c1ccc(Cl)cc1)c1cccnc1`: in assay [3], the result was inactive. Further, the Potency entry in [4], in assay [6], in [8] and in assay [9] was “inactive” each time. For the same molecule, the Potency in assay [7] was 54.5 µM (active).

For `CC(=O)c1cc2c(cc1C)C(C)(C)C(C)CC2(C)C` (centres undefined), the Potency in assay [1] and in assay [9] was 49 µM (active) in each case. For the same molecule, the outcome in assay [3] and in [5] was inactive. For the same molecule, the Potency result in assay [4] and in assay [8] was “inactive” in each case.

On to `BrCCCCBr`, for which the Potency entry in assay [1], in assay [2], in assay [4], in assay [8], in [7] and in assay [9] was “inactive” in each case. For the same molecule, the result in assay [3], in [5] and in assay [10] was inactive.

Consider `Nc1nc(=S)[nH][nH]1`, for which the Potency result in assay [1], in [2], in [4], in [8], in assay [7] and in [9] was “inactive” each time. For the same molecule, the call in assay [3], in [5] and in [10] was inactive.
